Screening results from PubChem.
A selection: hits, their analogues and other compounds. The true share with any hit is near 21%.
Shiga toxin inh: blocks Shiga toxin action in Vero cells; Vero cells, Shiga toxin protein synthesis inhibition reporter; inhibition, % at 38.7 µM; actives 9.2% (n = 290,000); in the data active means inhibition mostly above about 28%, no sharp cut-off; inactive means mostly below about 43%; further: 0% is about no effect
CHX counter: counter-screen hit for Shiga toxin inhibitors, cycloheximide. cell reporter, cycloheximide protein synthesis inhibition counterscreen. max response, %. actives 12% (n = 300,000); in the data active means max response mostly above about 13%, no sharp cut-off; inactive means mostly below about 14%; further: read at 38.3 µM for the half of the compounds with a filed dose; 0% is about no effect
NS1 function inh: blocks influenza NS1 protein function | actives 0.4% (n = 270,000) | Potency, µM (series often up to 46.1 µM), for inactives: top-dose activity, positive = more growth | AID 2326; calls by dose curve; further: potency means the concentration at half of the fitted maximal effect; actives are rising curves; nearly all actives have a fitted effect of over 50% in size
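Read-out: OD600 growth recovery of NS1-expressing budding yeast. Cells grown overnight at 30C in -URA glucose medium, washed, resuspended and diluted 1:100 in 2% galactose assay medium, pH 6.0. Same strain lacking NS1 served as positive control.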
Pf growth 96h: P. falciparum growth inhibition at 96 hours. P. falciparum luciferase reporter growth, 96 h. actives 6.9% (n = 320,000). Potency, µM (highest dose often 28.7 µM), inactives show at the top dose activity change, negative = inhibition, actives largely listed as inhibitors. AID 504834; further: potency means the concentration at half of the fitted maximal effect; on the % scale 0 is the no-effect control and ±100 the full control effect
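P. falciparum expressing integrated firefly luciferase, in erythrocytes at 2% hematocrit, 0.05% parasitemia, incubated with compounds 96 h at 37 C, 5% CO2. Growth inhibition read as loss of luminescence; two-generation exposure targets delayed-death apicoplast inhibitors.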
Giardia FBPA inh: Giardia lamblia aldolase inhibition | AID 2451 | Potency, µM (series often up to 59.6 µM), for the others: at the highest dose activity, negative = inhibition, usual class: inhibitors | actives 0.71% (n = 290,000) | purified Giardia FBPA | A8B2U2; further: potency means the concentration at half of the fitted maximal effect; on the % scale 0 is the no-effect control and ±100 the full control effect; nearly all actives have a fitted effect of over 55% in size
Target sequence (A8B2U2 whole entry, looked up): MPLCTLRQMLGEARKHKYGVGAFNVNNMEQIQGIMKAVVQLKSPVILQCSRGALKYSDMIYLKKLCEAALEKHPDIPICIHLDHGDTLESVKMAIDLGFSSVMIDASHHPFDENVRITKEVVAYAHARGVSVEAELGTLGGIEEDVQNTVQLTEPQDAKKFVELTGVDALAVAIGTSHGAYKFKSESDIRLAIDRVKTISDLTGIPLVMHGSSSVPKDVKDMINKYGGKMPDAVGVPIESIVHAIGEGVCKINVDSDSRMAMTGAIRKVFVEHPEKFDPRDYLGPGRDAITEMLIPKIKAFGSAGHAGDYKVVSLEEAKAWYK
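Giardia FBPA (40 nM reagent) was preincubated 10 min at RT with compound (up to 57.5 uM final), then substrate plus GAPDH/TPI/NAD/arsenate coupling system with diaphorase/resazurin was added; resorufin fluorescence (525/598 nm) was read after 20 min.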
Pf growth 48h: P. falciparum growth inhibition at 48 hours (one generation) | P. falciparum luciferase growth in erythrocytes, 48 h | actives 5.9% (n = 310,000) | Potency, µM (doses to about 28.7 µM), inactives show at the highest dose activity change, negative = inhibition, actives largely listed as inhibitors; further: potency means the concentration at half of the fitted maximal effect; on the % scale 0 is the no-effect control and ±100 the full control effect
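Luminescence readout; reporter = integrated firefly luciferase in P. falciparum. RBC culture at 2% hematocrit, 0.1% parasitemia final, 37 C/5% CO2; decreased signal taken as growth inhibition.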
Flu NS1 inh: validation of influenza NS1 protein function inhibitors. shares compounds with NS1 function inh. AID 492980. activity change, negative = inhibition, % at 32.9 µM. influenza NS1 function cell assay, 15-point titration. 1,400 tested, under 10 active; calls by dose curve; further: 0% is about no effect
Flu PR8 replic: influenza virus titer reduction, NS1 project; AID 504647; actives 30% (n = 95); virus titer (log TCID50), log10 TCID50 at 5 µM; shares compounds with NS1 function inh; MDCK infected influenza A/PR/8/34, virus titer TCID50; active compounds read low; call rule not given here
Active calls of the source: *; ? = inconclusive; · = no result shown; [ ] = another dose, or the depositor's remark. Unless noted, the call rests on the fitted dose curve; in most records, active means well fitted curve in the direction sought with a large enough effect; inconclusive means small, poorly fitted or top-dose-only effect, or another doubt; inactive means no such curve, though single readings can be large; an effect the other way counts as inactive or inconclusive.

SMILES	Shiga toxin inh	CHX counter	NS1 function inh	Pf growth 96h	Giardia FBPA inh	Pf growth 48h	Flu NS1 inh	others
CCOCCCNC(=O)C(NC(=O)CC1NC(=O)NC1=O)c1ccc(Cl)cc1 (stereo unspecified)	11.0	-6.6	0.891µM*	37.8%	2.0%	1.6%	-17.3
COc1cc(/C=N/n2c(-c3ccc4c(c3)NC(=O)CO4)csc2=Nc2cccc(C)c2)ccc1O	38.3*	32.6*	11.2µM*	4.65µM*	5.0%	?	28.0	Flu PR8 replic=8.33
CO[C@]1(NC(=O)[C@H](C(=O)O)c2ccc(O)cc2)C(=O)N2C(C(=O)O)=C(CSc3nnnn3C)CO[C@H]21	·	·	·	7.0%[12.8 µM]	-19.0%[21.7 µM]	-4.8%[12.8 µM]	·
CC(=O)Nc1ccc(-c2csc(NC(=O)C3CCN(S(=O)(=O)c4cccs4)CC3)n2)cc1	-11.7	0.9	12.6µM*	?	-5.4%	2.08µM*	16.1
CCc1ccc(OCC(=O)NC(=S)Nc2ccc(C(=O)O)cc2)cc1	17.6	0.1	4.2%	1.7%	17.0%	13.7%	·
CC(C)Oc1ccc(C2NC(=O)c3ccccc3O2)cc1 (stereo unspecified)	9.6	1.4	3.0%	?	13.8%	1.0%	·
COc1ccc2nc(SCC(=O)Nc3ccccc3)[nH]c2c1	46.9	8.0	?	-73.1%	-9.1%	13.7%	-16.5
Cn1cccc1/C=N/N1CCN(c2ccccn2)CC1	61.3*	37.6*	?	25.1%	-25.6%	45.0%	-22.2
CCC(=O)NNc1ncnc2c1cnn2-c1ccccc1	20.9	12.2	·	?	1.0%	8.0%	·
CN(C)c1ccccc1C(=O)c1ccccc1N(C)C	86.4*	28.4*	8.91µM*	·	-2.4%	67.0%	5.1
COc1ccccc1-c1ccc(SCC(=O)NC2CCCCC2)nn1	-3.6	-1.8	-4.6%	-13.0%	2.2%	?	·
CC(C)(O)C#Cc1ccc(CN2CCCC(CNC(=O)c3ccco3)C2)cc1 (stereo unspecified)	11.7	9.1	5.9%	34.2%	·	?	·
CC(=O)n1nc(-c2ccc(C)cc2)nc1NCc1ccc(F)cc1	8.1	1.9	-4.5%	?	0.5%	-8.5%	·
Cc1ccc(-c2ccc(/C=N/NC(=O)Cc3nnc(N)s3)o2)cc1Cl	22.0	11.0	?	-5.6%	-6.5%	16.7%	28.3
OCc1ccnc2c(O)cccc12	21.4	3.7	8.91µM*	?	-7.4%[12.9 µM]	2.33µM*	-35.7
COc1ccc(C(=O)Nc2c(N)nc(SCC(=O)Nc3ccc(NC(C)=O)cc3)[nH]c2=O)cc1OC	-2.6	-0.6	22.4µM*	10.4µM*	·	-25.4%	21.1
COc1cc(-c2ccccc2)nc2ccccc12	20.2	4.0	-12.2%	-14.4%	-4.6%	-22.1%	·
Cc1cc(C(=O)CN(Cc2ccc(F)cc2)S(=O)(=O)c2ccc3c(c2)OCCO3)c(C)n1C	21.5	0.9	11.2µM*	-5.6%	6.5%	20.0%	-16.3
O=C(CSc1nnc(-c2cccs2)n1-c1ccccc1)NCC1CCCO1 (stereo unspecified)	-9.5	-0.7	-6.2%	4.8%	4.7%	-3.6%	·
CC(C1CC1)N(C(=O)NC1CCS(=O)(=O)C1)c1ccccc1 (stereo unspecified)	-2.5	-0.5	?	-7.9%[5.75 µM]	-0.8%	-2.5%	8.7
COc1ccc(C(=O)CSc2nnc(-c3ccccn3)n2Cc2ccco2)cc1	17.2	-4.4	?	?	-10.7%	?	-8.5
COc1ccc(/C=N/NC(=O)c2cccc([N+](=O)[O-])c2)cc1OC	17.4	1.0	5.3%	-24.6%	-1.2%	8.0%	·
Cc1ccccc1-c1nc(CS(=O)CC(=O)N2CCC3(CC2)OCCO3)c(C)o1 (stereo unspecified)	35.6	4.8	1.12µM*	-25.7%	5.0%	?	4.8	Flu PR8 replic=8.33
O=C(O)/C=C/c1nc(-c2ccccc2)n2ccccc12	79.0*	71.2*	?	41.5%	?	112.1%	-1.3
CCc1ccc(NC(=O)CNC(=O)c2cn(-c3ccccc3OC)c(=O)c3ccccc23)cc1	14.6	49.3	11.2µM*	?	-9.1%	·	29.6	Flu PR8 replic=8.5
SMILES	Shiga toxin inh	CHX counter	NS1 function inh	Pf growth 96h	Giardia FBPA inh	Pf growth 48h	Flu NS1 inh	others
COc1cc(OC)cc(C(=O)NCCNc2nc3cc(C)cc(C)c3cc2C#N)c1	·	-1.8	8.8%	1.2%	6.6%	?	·
CCOC(=O)COc1c(OC)cc(Cl)cc1C1Nc2ccccc2C(=O)N1c1ccc(F)cc1 (stereo unspecified)	16.7	16.1	12.6µM*	-11.9%	8.4%	-3.3%	-24.2
COc1cc(CNc2ccc3[nH]c(=O)[nH]c3c2)cc(Br)c1OCc1ccccc1F	-4.5	1.0	0.794µM*	-10.5%	-0.8%	·	-3.4
Cc1ccc(C)c(S(=O)(=O)Nc2ccccc2C(=O)Nc2ccc(S(=O)(=O)Nc3ncccn3)cc2)c1	8.1	-1.9	11.2µM*	?	13.7%	?	24.7
CCCC[C@H]1CCCO[C@@](C(=O)NCCN2CCOCC2)(C(F)(F)F)C1	6.0	2.9	·	·	10.0%	·	·
COc1cc(OC)cc(-c2ncc3ccccn23)c1	16.6	11.0	-4.1%	-17.5%	4.3%	-0.2%	·
CCOc1ccc(C(C#N)N2CCOCC2)cc1OC (stereo unspecified)	-18.7	26.8	15.8µM*	41.0%	21.7%	3.4%	?
CCOC(=O)c1ccc(-n2c(O)c(/C=N/NC(=O)C3COc4ccccc4O3)c3ccccc3c2=O)cc1 (stereo unspecified)	-2.2	-1.2	8.91µM*	-18.5%	?	9.8%	-2.8
COc1ccc(N2C(=O)CC(Cc3ccc(Br)cc3)C2=O)cc1 (stereo unspecified)	-4.6	-2.4	-19.7%	-23.8%	5.9%	25.2%	·
COc1ccccc1C/C(N)=N/OC(=O)COc1ccc(C)cc1	-6.4	1.0	?	2.08µM*	-5.4%	1.3%	?
O=[N+]([O-])c1cc(Cl)ccc1Sc1cccc2cccnc12	-13.0	-1.5	3.1%	10.1%	?	·	·
COc1cccc(CN2CC(O)=C(c3nc(-c4ccc(Cl)cc4)cs3)C2=N)c1	-1.7	5.1	5.01µM*	3.5%	-3.2%	1.8%	7.0
CC1CC2(C)Oc3ccccc3C3OCC1(CO)C(C)C32 (stereo unspecified)	2.7	-4.1	?	·	7.2%	2.2%	5.6
COCCn1nnnc1C(C(C)C)N(Cc1cccnc1)Cc1cc2cc(OC)ccc2[nH]c1=O (stereo unspecified)	4.5	-6.9	-7.7%	22.9%	-0.4%	?	·
Cc1ccc(-n2cc(CNCCn3nc(C)cc3C)c(-c3ccc(F)cc3)n2)cc1	34.4	-1.1	3.9%	-5.9%	-6.3%	?	·
